Source: ChEMBL document CHEMBL3988442, “University of Dundee, Small-Polar-MMV Screening Library” (2021)
The whole screen tested about 69,000 compounds, of which about 950 (1.4%) showed an effect of 50% or more. The full list was thinned out, with strong results kept by preference.

Each compound was assayed on Mycobacterium tuberculosis (assay: Cornell M. t heat shock assay; also: in the data most compounds retested in dose-response had high values).
Type: functional, organism-based
Design: dose or concentration left out as unconfirmed

Row | Compound | Percent Effect [%]
1 | Cc1ccc2nc(C3CCCN3Cc3scnc3C)[nH]c2c1 (stereo not given) | 1.494
2 | CCN1CC2(CCOCC2)c2cc(NS(=O)(=O)CC)ccc21.O=C(O)C(F)(F)F | 51.54
3 | COc1ccc(CN2C[C@@H](N(C)Cc3ccco3)[C@H]3OCCC[C@H]32)cc1.O=C(O)C(F)(F)F.O=C(O)C(F)(F)F | 2.974
4 | COc1cc(N2CCC3(CCN(Cc4nccs4)CC3)C2)ncn1.O=C(O)C(F)(F)F | 24.13
5 | CCc1ccc(CN(CCCn2ccnc2)Cc2ccc(C)s2)o1.O=C(O)CC(O)(CC(=O)O)C(=O)O | 103.6
6 | CC1c2ncc(Cn3cccn3)n2CCN1Cc1cccnc1.O=C(O)C(F)(F)F.O=C(O)C(F)(F)F (stereo not given) | -18.15
7 | CCNc1ncc(CN(CCN(C)C)Cc2ccc(C)s2)cn1 | 2.161
8 | O=C(CC1CC1)N[C@@H]1CN(Cc2ccoc2)C[C@@H]2CCCO[C@@H]21 | -3.487
9 | Cc1ccc(N2CCCC3(COCCN(c4ncccn4)C3)C2)nn1.O=C(O)C(F)(F)F (stereo not given) | -5.221
10 | Cc1nnc2n1CCN(Cc1ncc(-c3ccc(F)cc3)o1)C2 | 77.14
11 | Cc1cc2nc(C(C)C)cc(NCc3ccncc3)n2n1 | 10.36
12 | CCN1CCc2nc(N3CCOCC3)nc(NC(C)C)c2C1 | 8.22
13 | C=C(C)CSc1nnc(CCNC(=O)OC(C)(C)C)o1 | 54.16
14 | Cn1ncc2c1CN(Cc1ccccc1F)CC2COCC1CC1.O=C(O)C(F)(F)F.O=C(O)C(F)(F)F (stereo not given) | 103.1
15 | CN(C)CCN1C(=O)CCC12CCN(Cc1cccs1)CC2.O=C(O)C(F)(F)F.O=C(O)C(F)(F)F | -4.329
16 | O=C(O)CC(O)(CC(=O)O)C(=O)O.OC1CCCN(Cc2ccnc(-c3cccnc3)n2)C1 (stereo not given) | -5.175
17 | CNC(=O)c1cc2c(nc1NCC1CC1)CCN(CC1CC1)CC2.O=C(O)C(F)(F)F.O=C(O)C(F)(F)F | -24.38
18 | COc1ccc(C)cc1CN1CCCC1c1noc(C2CC2)n1 (stereo not given) | 82.36
19 | Cc1nccc(C2CCCCN2Cc2ccccc2)n1 (stereo not given) | -13.8
20 | CNCC(=O)N1CCCC(c2nccnc2Oc2cccc(F)c2)C1.Cl (stereo not given) | -3.012
21 | Fc1ccc(CNCC2OCCc3cn(CC4CC4)nc32)cc1.O=C(O)C(F)(F)F.O=C(O)C(F)(F)F (stereo not given) | 12.69
22 | COc1cc(C(=O)Nc2nc(C)no2)ccc1OC1CCCC1 | -1.479

Row | Compound | Percent Effect [%]
23 | Oc1nc(N2CCCC2)nc2c1CCN(Cc1ccsc1)CC2 | -11.88
24 | CSc1ncccc1C(=O)N1CCC2(CC1)OCCCC2O (stereo not given) | 9.306
25 | Cc1cc(C)c(N(CC(O)CNCc2ccco2)S(C)(=O)=O)c(C)c1.O=C(O)c1ccccc1 (stereo not given) | 18.07
26 | COc1c(CNC2CCSc3ccc(F)cc32)c(C)nn1C.Cl (stereo not given) | 15.14
27 | Cc1ccc(CN(CCCn2ccnc2)Cc2c[nH]cn2)s1.O=C(O)CC(O)(CC(=O)O)C(=O)O | -3.628
28 | COc1cccc(Nc2nc(N3CCCC3)nc3c2CNCC3)c1.Cl | 69.1
29 | Cc1cc2nc(C(C)C)cc(NCCNc3ncccc3C)n2n1 | -16.57
30 | c1ccc(COC2CCN(c3cncc(-n4cccn4)n3)CC2)cc1 | 53.35
31 | Cl.Fc1ccc(F)c(CN2CCC(c3cc4ncccc4cn3)CC2)c1 | 103.6
32 | NC(=O)N1CCCC(C(=O)NCc2ccccc2OC(F)(F)F)C1 (stereo not given) | 35.38
33 | O=C1CCC(=O)N1CCn1nnc(-c2cccc(Cl)c2)n1 | -24.84
34 | CC(C)[C@H](N)C(=O)N1CCCC(C2=Nc3ccccc3S(=O)(=O)N2)C1.Cl (stereo not given in full) | 13.38
35 | COc1ccc(CN2CCc3nc(C4CCCCN4C)ncc3C2)cc1 (stereo not given) | 25.26
36 | CNCCCNc1nc(C2CCCC2)nc2c1cnn2C | -14.72
37 | Cn1cccc1C(=O)N1CCO[C@@H]2CN(Cc3nccs3)C[C@@H]2C1.O=C(O)C(F)(F)F | -1.358
38 | O=C(O)C(F)(F)F.O=C(O)C(F)(F)F.c1ccc(CN2CCn3c(Cn4cncn4)cnc3C2)nc1 | 0.3776
39 | OCC1CCCN1c1cc(N2CCN(c3ccccn3)CC2)ncn1 (stereo not given) | 0.3449
40 | Fc1ccccc1-c1nc(CNCCn2cccn2)cs1 | 20.44
41 | Cc1ccc(-c2nc(CN3CCc4cnc(C)nc4C3)no2)cc1 | 7.068
42 | O=C(c1cccc2cccnc12)N1CC[C@@]2(CCCO2)[C@@H](O)C1 | 50.53
43 | COc1c(CNC(c2nccn2C)C(C)C)c(C)nn1C (stereo not given) | 2.612
44 | CN(C)Cc1cc(C2CCN(C(=O)C3CCCNC3)CC2)nn1C.Cl (stereo not given) | -6.1

Row | Compound | Percent Effect [%]
45 | O=C(NCCc1c[nH]c2ccccc12)C1(n2cnnn2)CCCCC1 | 102.3
46 | Cc1cc(N2CCCC(c3nccnc3N(C)C)C2)ncn1 (stereo not given) | -16.62
47 | CCN(CC)c1nc(Nc2cccc(C(C)O)c2)nc2ccccc12 (stereo not given) | 99.47
48 | COCCN(C/C=C/c1ccccc1)Cc1nccs1 | 1.581
49 | CN(C)Cc1cc(C2CCN(C(=O)C3CC34CCC4)CC2)nn1C.Cl (stereo not given) | -10.56
50 | Cc1nc(C2CCNC2)nc2c1CCC(=O)N2C.Cl (stereo not given) | 7.271
51 | C[C@H]1CN(c2ccccn2)C[C@@]12CCN(Cc1cccnc1)C2=O.O=C(O)C(F)(F)F.O=C(O)C(F)(F)F | -8.389
52 | COc1ccc2c(c1)CN(C)C(=O)CCN2CC(O)C(F)(F)F (stereo not given) | 35.74
53 | COc1cc(C(=O)NS(=O)(=O)c2cccc(C#N)c2)cc(Cl)c1OC | -1.963
54 | CN(CCOc1cccc(F)c1)CC(=O)Nc1ccncc1 | -17.11
55 | O=C(c1ccccc1)N1CC[C@H]2C[C@@H](c3nnc(C4CC4)o3)O[C@@H]2C1 | 48.55
56 | CCNc1ncc(C(=O)N2CCOC(CCCc3ccccc3)C2)cn1 (stereo not given) | 13.88
57 | COc1cccc(CN2C[C@@H]3COC[C@]3(CNC(=O)C3CC3)C2)c1.O=C(O)C(F)(F)F | 18.07
58 | CC(C)c1nn(C)c(N(C)C)c1CNCc1ccccc1CO.Cl | 37.79
59 | COc1cccc(COCC(O)CN(C)c2ccc(C)cc2C)c1 (stereo not given) | -34.76
60 | COCCN1CC[C@@H]2OC(COCC(=O)N3CCCC3)CC[C@@H]21.O=C(O)C(F)(F)F (stereo not given in full) | -19.46
61 | CN(C)C(=O)CC1CC2(CCN(Cc3ccsc3)CC2)c2ccccc21.O=C(O)C(F)(F)F (stereo not given) | -34.9
62 | O=C(O)C(F)(F)F.O=C(c1ccc(F)cc1)N1C[C@H]2CCC[C@@]2(COCc2ccccn2)C1 | 7.203
63 | Cc1cnccc1-c1cnn(CCNC(=O)c2ccccn2)c1C1CC1.Cl | 22.13
64 | NC(=O)N1CCC2(CCN(C(=O)c3cccnc3)CC2)C1.O=C(O)C(F)(F)F | -5.676
65 | CCn1ccc2ccnc(CC3CN(C(=O)Cn4ccnc4C)C3)c21.O=CO | -10.71
